These results are taken from ChEMBL document CHEMBL4513216, “Probing the Open Global Health Chemical Diversity Library for Multistage-Active Starting Points for Next-Generation Antimalarials” (ACS Infect Dis, 2020).

The whole screen tested about 69,000 compounds, of which about 8,600 (12%) showed an effect of 50% or more. Shown is part of a subset that was picked to be rich in strong results.

The subject of this assay is Plasmodium berghei. In words: Screen against P. berghei liver stage (PbLuc), transformed with Luciferase, at 10uM. In kind it is functional, HepG2. Conditions: tested at 10 uM.
For `CCOc1ccc(C2c3c(N)nc(SC)nc3N=C3COC(=O)C32)cc1` (stereo not given), the INHIBITION amounted to -44.5%.

In the case of `CC1CCCN(S(=O)(=O)NCc2ccccc2Cn2cncn2)C1` (stereo not given), the INHIBITION is on record as 37.4%.

As to `COc1ccc(CNc2c(C)cnc3c2c(=O)n(C)c(=O)n3C)cc1`, the INHIBITION is listed as 9.79%.

Regarding `CCc1ncnc2c1CCN(C(=O)c1ccncc1F)CC2`, the INHIBITION worked out at -49.3%.

Turning to `N#Cc1cccc(N2CC3(CCN(C(=O)c4cccnc4)C3)CC2=O)c1` (stereo not given), the INHIBITION is on record as 19.9%.

For `COc1ccccc1CN(C)C(=O)NCc1c(C)cc(C)[nH]c1=O`, the INHIBITION is recorded as -13.3%.

For the molecule `CC(C)n1c2ccccc2c2c1cc(C(=O)N(C)C)n2S(C)(=O)=O`, the INHIBITION is given as 49.4%.

On to `Cc1occc1C(=O)N1CCCS1(=O)=O`, for which the INHIBITION came to 35.7%.

With `COCCC(=O)NCCc1nc2cc(-c3ccc(OC)cc3)ncn2n1`, the INHIBITION is 23.5%.

As for `O=C(CS(=O)(=O)C1CCCC1)NC1CCc2nccn2C1` (stereo not given), the INHIBITION is listed as 19.2%.

For the molecule `Cc1cnn(CC2CCCN2Cc2nc(C)c3ccccc3n2)c1` (stereo not given), the INHIBITION was found to be 53%.

With `CC(C)COCC(NC(=O)c1ccncc1)c1ccco1` (stereo not given), the INHIBITION is 28.8%.

Consider `CO[C@H]1CN(C(=O)c2ccc3oc(C)cc3c2)CC[C@@]12CCCO2`, for which the INHIBITION stood at 21.6%.

Turning to `NS(=O)(=O)CCN1CCOC(c2ccc(Cl)cc2)C1` (stereo not given), the INHIBITION is -51.9%.

Regarding `Cc1cnn(C2CCCN(C(=O)Cc3c(C)nn(C)c3C)C2)c1` (stereo not given), the INHIBITION amounted to 53.9%.

As for `Cc1ccccc1C(C(=O)NCCS(C)(=O)=O)N(C)C` (stereo not given), the INHIBITION was 22.6%.

On to `O=c1[nH]c2c(c(=O)n1C1CCCCC1)CCC2Nc1ccccc1Cl` (stereo not given), for which the INHIBITION amounted to 80.5%.

For `Cc1ccc2c(n1)N(CCn1cccn1)CCN(C(=O)NC1CC1)C2`, the INHIBITION is recorded as 37.8%.

As for `CCOc1ccc2[nH]c(=O)c(CN3CCC(n4cnnc4)CC3)cc2c1`, the INHIBITION was 43.4%.

Regarding `Cc1nc2n(n1)CC(Nc1ncnc3c1CCC3)CC2` (stereo not given), the INHIBITION came to 41.5%.

Consider `CC(=O)N1CCN(C(=O)c2cnc(OC(C)C)c(Cl)c2)CC1`, for which the INHIBITION is on record as -2.32%.

`Cc1cc(NCc2cccc(C#N)c2)ccc1C(N)=O`: the INHIBITION is -0.759%.

Regarding `CCN(Cc1ccccc1)C1CCN(c2cc(C)nn2C)C1=O` (stereo not given), the INHIBITION is 57.2%.

Take `Cc1cnc(-c2nc(C3CCCN(Cc4cccs4)C3)no2)cn1` (stereo not given): the INHIBITION was 14.975%.

Regarding `O=c1c(Cc2ccccc2)c(O)ccn1Cc1ccco1`, the INHIBITION is 34%.

As to `COc1ncc(CN2CCC3(CCNC(=O)CC3)CC2)cn1`, the INHIBITION is reported as 39.5%.

For the molecule `COc1ccc(F)cc1C(=O)N(C)[C@@H]1CC[C@@H](O)[C@@H]1O`, the INHIBITION was found to be -42%.

For the molecule `CCN(CC)S(=O)(=O)N1C[C@H]2CC[C@@H](C1)N(Cc1cscn1)C2=O`, the INHIBITION is 51.1%.

As for `COc1ccnc(N2CCN(CC(O)CN3CCOCC3)CC2)n1` (stereo not given), the INHIBITION is 4.52%.

Consider `CC(C)(C)CC(NC(=O)c1nc(=O)[nH][nH]1)c1ccc(F)cc1` (stereo not given), for which the INHIBITION is 22.8%.

In the case of `Cc1ccc(OCCN2CCN(Cc3cnn(CCO)c3)CC2)cc1`, the INHIBITION is reported as 22.25%.

For `CCN(CC)C(=O)NCCc1ccn(-c2ccccc2)n1`, the INHIBITION is listed as 7.67%.

As for `CC(NC(=O)NCCCc1n[nH]c(N)c1C#N)c1ccc(F)c(F)c1` (stereo not given), the INHIBITION is reported as -23.8%.

With `CCC(=O)N1CCN(C(=O)Cn2cccn2)CC1`, the INHIBITION was 27.45%.

Regarding `Cc1nc(C(=O)N2CCN(C(=O)N(C)C)[C@@H]3CS(=O)(=O)C[C@@H]32)cs1`, the INHIBITION is 57.8%.

In the case of `CCOc1ccnc(N2CCN(C(=O)c3ccn(C)c(=O)c3)CC2)n1`, the INHIBITION was 4.71%.

`Cc1noc(C)c1CN(C)c1nccc(C(F)(F)F)n1`: the INHIBITION is on record as -25.7%.

Regarding `CNC(=O)c1cccc(NC(=O)CN2CCCN(S(C)(=O)=O)CC2)c1`, the INHIBITION is listed as -7.27%.

Take `COCCN1C(=O)[C@@H]2CC[C@H]1CN(Cc1nnc(-c3ccccc3)o1)C2`: the INHIBITION is given as -24.5%.

Turning to `Cn1cc(CN2CC[C@H]3O[C@@H](COCc4cccnc4)CC[C@H]32)cn1`, the INHIBITION was 3.11%.

`FC(F)(F)c1cccc(OC2CCN(Cc3ncc[nH]3)CC2)c1`: the INHIBITION amounted to 79.7%.

As for `COCc1nnc(NC(=O)c2cn(C(C)C)c3ccc(OC)cc23)s1`, the INHIBITION amounted to -42.5%.

With `Cc1c(COC(C)C)cccc1NC(=O)N1CCCC(CO)C1` (stereo not given), the INHIBITION is listed as 49.1%.

`O=C(c1cscn1)N1CCc2[nH]nc(Nc3ccccc3)c2C1`: the INHIBITION was -15.625%.

As for `N#Cc1c(Cl)nsc1NCCN1CCOCC1`, the INHIBITION came to 39.9%.

With `Cc1noc(CNc2ccccc2N2CCCCC2)n1`, the INHIBITION is 4.1%.

As for `Cc1noc(C2CCC3(CCN(C(=O)c4ncccn4)CC3)O2)n1` (stereo not given), the INHIBITION worked out at -14.2%.

On to `O=C(c1cocn1)N1C[C@@H]2CN(CC3CC3)CCO[C@@H]2C1`, for which the INHIBITION is 6.83%.

Take `O=C(NS(=O)(=O)c1cc(Cl)ccc1Cl)c1cccc2c1OCCO2`: the INHIBITION is given as -31.3%.

On to `CC(C)c1nc(CN(C)C(=O)C(O)c2ccc(Cl)cc2)cs1` (stereo not given), for which the INHIBITION is -15.6%.

As to `CCCN(Cc1cnn(C)c1)S(=O)(=O)c1cc(C)cc(F)c1`, the INHIBITION is recorded as -6.11%.

Take `CC(C)n1ncc2cc(NC(=O)N3CCC(N4CCCC4)C3)cnc21` (stereo not given): the INHIBITION was determined as 53.3%.

Regarding `CN(C)C(CNC(=O)c1ccc(-n2cnnn2)cc1)c1ccccc1Cl` (stereo not given), the INHIBITION is listed as -20.5%.

With `CC(C)(C)CC(=O)NC(C)(C(N)=O)c1cccc(Cl)c1` (stereo not given), the INHIBITION turned out to be 74.5%.

For the molecule `c1cnc2ccc(C[C@@H]3CC[C@H](CN4CCCOCC4)O3)cc2c1`, the INHIBITION is reported as 23.5%.

Consider `COCCN1CCOCC12CCN(C(=O)c1c[nH]c3ccccc13)CC2`, for which the INHIBITION is 57.9%.

For the molecule `CN(C)CC(=O)N1C[C@H]2CCC[C@@]2(COc2ccccn2)C1`, the INHIBITION came out at 52.9%.

Take `CC(NCc1cnc(C2CCC2)s1)c1ccc(-n2cncn2)cc1` (stereo not given): the INHIBITION was found to be 61.4%.

With `CCC(=O)Nc1nnc(CCOc2ccccc2OC)s1`, the INHIBITION was -23.8%.

As to `CN(C)c1ccc(CNC(=O)NCCc2cn3ccccc3n2)cn1`, the INHIBITION came to -10.6%.

With `CN(Cc1csc(-c2ccccc2)n1)C(=O)CCNS(C)(=O)=O`, the INHIBITION is -47.9%.

As for `Cn1c(CCNc2nccnc2C#N)nc2cc(Cl)ccc21`, the INHIBITION is 32.3%.

For `OC1(c2ccccc2F)CCN(Cc2ccccc2N2CCCC2)CC1`, the INHIBITION was 46.2%.

In the case of `CC(CC(=O)NCCNS(C)(=O)=O)C1CCCCC1` (stereo not given), the INHIBITION came out at 44.5%.

On to `CNC(=O)NC(=O)C(C)N1CCN(c2ccc(C#N)cc2F)CC1` (stereo not given), for which the INHIBITION is listed as 11.8%.

`C[C@@H]1CN(CCOc2ccc(Cl)cc2)CC[C@@]1(O)C1CCOCC1`: the INHIBITION turned out to be -17.8%.

With `CCS(=O)(=O)N1CCCCC1c1nc(C(C)C)no1` (stereo not given), the INHIBITION came out at 57.3%.

As to `CN(C)C(=O)COCc1nnc2n1CCN(Cc1ccoc1)C2`, the INHIBITION worked out at 45.8%.

Take `COc1cccc(Nc2nc(-c3ccncc3)nc3c2CNCC3)c1`: the INHIBITION is 51.7%.

On to `O=C(Oc1ccccc1)N1CCC(CNS(=O)(=O)c2cccnc2)CC1`, for which the INHIBITION stood at 18.2%.
